# PubChem BioAssay
# Values joined by “and” are separate entries in the source; they are usually repeats but may differ in a detail not shown here. Identical values can stand only once. For some assays here: Entries with a potency or affinity are not part of this list. Active and inactive are the calls of the source.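 How the source made its calls, unless noted: active means thallium flux through the channel raised or lowered by more than 3 SD from vehicle-only wells, actives on both sides; inactive means the rest.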
# Legend:
# [1] = modulation of C. elegans fzo-1 (AID 1259413; call rule not given here;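 further: fzo-1 mutant C. elegans worms in liquid wells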); conditions: C. elegans fzo-1 modulator screen, mean read-out; stronger effect = higher value
# F380Y = assay: BK channel mutant inhibitors and activators – cell-based, U2OS BacMam, thallium flux, beta subunits, selectivity assay, profiling panel (AID 1259406); conditions: U2OS BacMam BK variants, at 30 µM;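 further: initial slope of Thallos dye fluorescence rise after thallium is added; log ratio against the mean of 0.3% DMSO vehicle wells on the same plate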
# F380Y/beta1 = assay: as above; conditions: U2OS BacMam BK variants, at 30 µM
# F380Y/beta2Delta = assay: as above; conditions: U2OS BacMam BK variants, at 30 µM
# R275C = assay: as above; conditions: U2OS BacMam BK variants, at 30 µM
# R275C/beta1 = assay: as above; conditions: U2OS BacMam BK variants, at 30 µM
# R275C/beta2Delta = assay: as above; conditions: U2OS BacMam BK variants, at 30 µM
# R275C/Slo1WT/beta2 = assay: as above; conditions: U2OS BacMam BK variants, at 30 µM
# [2] = compounds altering circadian rhythm period length – cell-based, LOPAC library, luminescence reporter (AID 2774; call rule not given here;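 further: values are relative to mean of DMSO wells on each plate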); conditions: circadian reporter cells, at 7 µM, actives lie on both sides
# [3] = blockers of polyQ-driven CASP3 activation – cell-based (AID 1583); conditions: polyglutamine-induced caspase-3 activation, cell assay; stronger effect = higher value;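 tested at 10 µM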
# [4] = restoration of touch response, mutant HTT neurons – whole organism, C. elegans mechanosensory neurons, N-terminal huntingtin (AID 1599); conditions: C. elegans polyQ-huntingtin mechanosensory neurons, stronger effect = higher value
# [5] = glutamate transport activators, MN-1 cells, MN-1 cell line (AID 1612); conditions: MN-1 motor neuron cells, stronger effect = higher value;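 further: tested at 1 µM final; 0% = mean of DMSO vehicle wells on each plate; positive means more glutamate uptake than control and negative means less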
# [6] = 75Q-TubH aggregate inhibition, S. cerevisiae, yeast (AID 1616); conditions: S. cerevisiae 75Q-TubH polyglutamine aggregation suppression; stronger effect = higher value
# [7] = compounds altering viability of human ES cells (AID 493140; call rule not given here;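 further: cells exposed to compounds for four days before counting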); conditions: human embryonic stem cell survival screen; stronger effect = higher value
# [8] = tested on: Hepatitis C virus NS3 helicase; assay: blockers of NS3h binding to ssDNA – biochemical, fluorescence polarization, LOPAC1280 library, primary screen (AID 687035; in the data active means inhibition above about 37%); conditions: Purified HCV NS3 helicase, Cy5-dT15 ssDNA binding fluorescence polarization; stronger effect = higher value; concentration not given here
# [9] = compounds altering Cy5-DNA-NS3h complex signal – biochemical, LOPAC1280, artefact control for HCV NS3 helicase inhibitor project (AID 687037; call rule not given here); conditions: Cy5-DNA-NS3h complex fluorescence interference counterscreen
# [10] = blockers of cellular phospholipid synthesis – cell-based, LOPAC library, screen 4, primary screen (AID 1347384; call rule not given here); conditions: animal cells, phospholipid biosynthesis inhibition screen; at 10 µM
# [11] = tested on: Aerobactin synthetase IucA (Klebsiella pneumoniae, hypervirulent); assay: biochemical IucA inhibition screen of LOPAC library by absorbance (AID 1346212; call rule not given here;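 further: 100% = no compound wells and 0% = no enzyme wells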); conditions: IucA enzyme assay, absorbance (OD) readout; stronger effect = lower value;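 tested at 8 µM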
compound,measurement,setting,value
CN1C(=O)COc2c(C(=O)NC3CN4CCC3CC4)cc(Cl)cc21 (configuration not stated),mean signal,[1],219 (inactive)
same,log fold change Tl+ flux,F380Y,0.054 (inactive)
same,log fold change Tl+ flux,F380Y/beta1,0.0287 (inactive)
same,log fold change Tl+ flux,F380Y/beta2Delta,0.0242 (inactive)
same,log fold change Tl+ flux,R275C,-0.0315 (inactive)
same,log fold change Tl+ flux,R275C/beta1,0.0279 (inactive)
same,log fold change Tl+ flux,R275C/beta2Delta,-0.00752 (inactive)
same,log fold change Tl+ flux,R275C/Slo1WT/beta2,-0.0098 (inactive)
CN1CCN(C(=O)O[C@H]2c3nccnc3C(=O)N2c2ccc(Cl)cn2)CC1,mean signal,[1],290 (active)
same,log fold change Tl+ flux,F380Y,-0.0134 (inactive)
same,log fold change Tl+ flux,F380Y/beta1,-0.0113 (inactive)
same,log fold change Tl+ flux,F380Y/beta2Delta,0.0361 (inactive)
same,log fold change Tl+ flux,R275C,0.0376 (inactive)
same,log fold change Tl+ flux,R275C/beta1,0.0325 (inactive)
same,log fold change Tl+ flux,R275C/beta2Delta,0.0513 (inactive)
same,log fold change Tl+ flux,R275C/Slo1WT/beta2,-0.0138 (inactive)
c1ccc2c(c1)Nc1ccccc1S2,mean signal,[1],265 (inactive)
same,log fold change Tl+ flux,F380Y,-0.0351 (inactive)
same,log fold change Tl+ flux,F380Y/beta1,0.0323 (inactive)
same,log fold change Tl+ flux,F380Y/beta2Delta,0.033 (inactive)
same,log fold change Tl+ flux,R275C,-0.041 (inactive)
same,log fold change Tl+ flux,R275C/beta1,0.0203 (inactive)
same,log fold change Tl+ flux,R275C/beta2Delta,-0.0792 (inactive)
same,log fold change Tl+ flux,R275C/Slo1WT/beta2,0.00584 (inactive)
CN[C@@H](C)[C@H](O)c1ccccc1,period change,[2],-0.07 h (inactive)
Oc1cccc2cccnc12,inhibition,[3],-67%
same,rescue above control,[4],8.29
same,glutamate uptake change,[5],53.7%
same,aggregation suppression score,[6],0.00802
CNCC(O)c1ccc(O)cc1 (configuration not stated),period change,[2],-0.045 h (inactive)
same,survival,[7],2.92 (inactive)
same,inhibition,[8],-2% (inactive)
same,fluorescence ratio (interference),[9],1 (inactive)
same,mean signal,[1],258 (inactive)
same,outcome,[10],inactive
same,log fold change Tl+ flux,F380Y,-0.0218 (inactive)
same,log fold change Tl+ flux,F380Y/beta1,-4.2e-05 (inactive)
same,log fold change Tl+ flux,F380Y/beta2Delta,0.0172 (inactive)
same,log fold change Tl+ flux,R275C,-0.0246 (inactive)
same,log fold change Tl+ flux,R275C/beta1,0.022 (inactive)
same,log fold change Tl+ flux,R275C/beta2Delta,0.0197 (inactive)
same,log fold change Tl+ flux,R275C/Slo1WT/beta2,0.0309 (inactive)
NN=C(N)N,period change,[2],-0.015 hour (inactive) and -0.1 hour (inactive)
same,inhibition,[8],-1% (inactive) and -5% (inactive)
same,fluorescence ratio (interference),[9],1 (inactive) and 0.9 (inactive)
same,remaining activity,[11],111% (inactive) and 119% (inactive)
same,outcome,[10],inactive
COc1cccc([C@@]2(O)CCCC[C@@H]2CN(C)C)c1,mean signal,[1],274 (inactive)
same,log fold change Tl+ flux,F380Y,-0.0178 (inactive)
same,log fold change Tl+ flux,F380Y/beta1,-0.0211 (inactive)
same,log fold change Tl+ flux,F380Y/beta2Delta,-0.0331 (inactive)
same,log fold change Tl+ flux,R275C,-0.0685 (inactive)
same,log fold change Tl+ flux,R275C/beta1,-0.0302 (inactive)
same,log fold change Tl+ flux,R275C/beta2Delta,0.00141 (inactive)
same,log fold change Tl+ flux,R275C/Slo1WT/beta2,0.0567 (inactive)
CC[C@]1(O)CC[C@H]2[C@@H]3CCC4=CCCC[C@@H]4[C@H]3CC[C@@]21C,log fold change Tl+ flux,F380Y,0.0652 (inactive)
same,log fold change Tl+ flux,F380Y/beta1,-0.128 (active)
same,log fold change Tl+ flux,F380Y/beta2Delta,-0.0162 (inactive)
same,log fold change Tl+ flux,R275C,0.0162 (inactive)
same,log fold change Tl+ flux,R275C/beta1,0.231 (active)
same,log fold change Tl+ flux,R275C/beta2Delta,0.196 (active)
same,log fold change Tl+ flux,R275C/Slo1WT/beta2,0.0508 (inactive)
